Laboratory results from publication PMC8384837, “Expanding the binding specificity for RNA recognition by a PUF domain”.

What was measured:
Assay in all cases: yeast three-hybrid, YBZ-1, SC-Leu-His + 0.5 mM 3-AT, 4 days
Conditions in all cases: tags: N-Gal4 AD-HA kept; label: inside an RPR1-promoter hybrid RNA with tandem MS2 sites; ssRNA
PUM1 PUF domain R7-RRF = PUM1 PUF domain R7-RRF (Homo sapiens, UniProt Q14671 828-1176, S1079R;N1080R;E1083F)
How it was run: (§1)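 Repeat regions from input (SC-Leu) and selection (SC-Leu-His + 0.5 mM 3-AT) plates were PCR-amplified and Illumina-sequenced after four days of growth. The cells were strain YBZ-1 with a LexA–MS2 coat fusion and a HIS3 reporter, co-expressing Pumilio-1 PUF domain libraries and matching RNA elements from a centromeric plasmid. The interaction score is the log change in variant frequency from input to selection, taken in log2 with a pseudocount of 1 for absent variants.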

PUM1 PUF domain R5-FNG = PUM1 PUF domain R5-FNG (Homo sapiens, UniProt Q14671 828-1176, C1007F;R1008N;Q1011G)
Sequence of PUM1 PUF domain R5-FNG (Q14671 828-1176 C1007F/R1008N/Q1011G): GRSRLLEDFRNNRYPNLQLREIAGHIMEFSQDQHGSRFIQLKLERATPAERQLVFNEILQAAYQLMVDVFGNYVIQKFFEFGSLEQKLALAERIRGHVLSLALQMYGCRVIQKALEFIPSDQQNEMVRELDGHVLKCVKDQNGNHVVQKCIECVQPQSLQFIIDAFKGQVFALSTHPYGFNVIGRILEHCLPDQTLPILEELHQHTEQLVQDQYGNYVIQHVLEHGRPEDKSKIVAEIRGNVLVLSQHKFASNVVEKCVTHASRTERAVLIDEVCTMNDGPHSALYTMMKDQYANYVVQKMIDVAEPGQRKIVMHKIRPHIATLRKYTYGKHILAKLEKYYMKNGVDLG
How it was run: as §1

PUM1 PUF domain R5-GNW = PUM1 PUF domain R5-GNW (Homo sapiens, UniProt Q14671 828-1176, C1007G;R1008N;Q1011W)
Sequence of PUM1 PUF domain R5-GNW (Q14671 828-1176 C1007G/R1008N/Q1011W): as the sequence (Q14671 828-1176 C1007F/R1008N/Q1011G) above, with F180G, G184W counted along it
How it was run: as §1

PUM1 PUF domain R5-KYY = PUM1 PUF domain R5-KYY (Homo sapiens, UniProt Q14671 828-1176, C1007K;R1008Y;Q1011Y)
Sequence of PUM1 PUF domain R5-KYY (Q14671 828-1176 C1007K/R1008Y/Q1011Y): as the sequence (Q14671 828-1176 C1007F/R1008N/Q1011G) above, with F180K, N181Y, G184Y counted along it
How it was run: as §1

PUM1 PUF domain R3-VWS = PUM1 PUF domain R3-VWS (Homo sapiens, UniProt Q14671 828-1176, C935V;R936W;Q939S)
Sequence of PUM1 PUF domain R3-VWS (Q14671 828-1176 C935V/R936W/Q939S): as the sequence (Q14671 828-1176 C1007F/R1008N/Q1011G) above, with C108V, R109W, Q112S, F180C, N181R, G184Q counted along it
How it was run: as §1

PUM1 PUF domain R3-EWG = PUM1 PUF domain R3-EWG (Homo sapiens, UniProt Q14671 828-1176, C935E;R936W;Q939G)
Sequence of PUM1 PUF domain R3-EWG (Q14671 828-1176 C935E/R936W/Q939G): as the sequence (Q14671 828-1176 C1007F/R1008N/Q1011G) above, with C108E, R109W, Q112G, F180C, N181R, G184Q counted along it
How it was run: as §1

PUM1 PUF domain R4-SPC = PUM1 PUF domain R4-SPC (Homo sapiens, UniProt Q14671 828-1176, N971S;H972P;Q975C)
Sequence of PUM1 PUF domain R4-SPC (Q14671 828-1176 N971S/H972P/Q975C): as the sequence (Q14671 828-1176 C1007F/R1008N/Q1011G) above, with N144S, H145P, Q148C, F180C, N181R, G184Q counted along it
How it was run: as §1

PUM1 PUF domain R4-SPS = PUM1 PUF domain R4-SPS (Homo sapiens, UniProt Q14671 828-1176, N971S;H972P;Q975S)
Sequence of PUM1 PUF domain R4-SPS (Q14671 828-1176 N971S/H972P/Q975S): as the sequence (Q14671 828-1176 C1007F/R1008N/Q1011G) above, with N144S, H145P, Q148S, F180C, N181R, G184Q counted along it
How it was run: as §1

PUM1 PUF domain R2-RKG = PUM1 PUF domain R2-RKG (Homo sapiens, UniProt Q14671 828-1176, N899R;Y900K;Q903G)
Sequence of PUM1 PUF domain R2-RKG (Q14671 828-1176 N899R/Y900K/Q903G): as the sequence (Q14671 828-1176 C1007F/R1008N/Q1011G) above, with N72R, Y73K, Q76G, F180C, N181R, G184Q counted along it
How it was run: as §1

PUM1 PUF domain R2-AWW = PUM1 PUF domain R2-AWW (Homo sapiens, UniProt Q14671 828-1176, N899A;Y900W;Q903W)
Sequence of PUM1 PUF domain R2-AWW (Q14671 828-1176 N899A/Y900W/Q903W): as the sequence (Q14671 828-1176 C1007F/R1008N/Q1011G) above, with N72A, Y73W, Q76W, F180C, N181R, G184Q counted along it
How it was run: as §1

Sequence of PUM1 PUF domain R7-RRF (Q14671 828-1176 S1079R/N1080R/E1083F): as the sequence (Q14671 828-1176 C1007F/R1008N/Q1011G) above, with F180C, N181R, G184Q, S252R, N253R, E256F counted along it

For “GGCUAGAACUAGUGGAUCCCCCGGCGCCCGGCGGCUCGAGCCCGGGUAAGUCUAAAUAGUCUGCAUGCCGCCGGGCGCCAUGCCUGCAGGUCGACUCUAGAAAACAUG”, the binding signal (PUM1 PUF domain R7-RRF) was 3.82 log2 enrichment (interaction score).
With “GGCUAGAACUAGUGGAUCCCCCGGCGCCCGGCGGCUCGAGCCCGGGUAAGUUUAAAUAGUCUGCAUGCCGCCGGGCGCCAUGCCUGCAGGUCGACUCUAGAAAACAUG” the binding signal (PUM1 PUF domain R7-RRF) was 4.42 log2 enrichment (interaction score).
With “GGCUAGAACUAGUGGAUCCCCCGGCGCCCGGCGGCUCGAGCCCGGGUAAGUGUUAAUAGUCUGCAUGCCGCCGGGCGCCAUGCCUGCAGGUCGACUCUAGAAAACAUG” the binding signal (PUM1 PUF domain R5-FNG) was 3.1 log2 enrichment (interaction score), the binding signal (PUM1 PUF domain R5-GNW) was 3.72 log2 enrichment (interaction score) and the binding signal (PUM1 PUF domain R5-KYY) was 2.56 log2 enrichment (interaction score).
With “GGCUAGAACUAGUGGAUCCCCCGGCGCCCGGCGGCUCGAGCCCGGGUAAGUGUCAAUAGUCUGCAUGCCGCCGGGCGCCAUGCCUGCAGGUCGACUCUAGAAAACAUG” the binding signal (PUM1 PUF domain R5-KYY) was 3.07 log2 enrichment (interaction score).
“GGCUAGAACUAGUGGAUCCCCCGGCGCCCGGCGGCUCGAGCCCGGGUAAGUGUAAAUAGUCUGCAUGCCGCCGGGCGCCAUGCCUGCAGGUCGACUCUAGAAAACAUG” was tested, and the binding signal (PUM1 PUF domain R3-VWS) was 2.46 log2 enrichment (interaction score), the binding signal (PUM1 PUF domain R3-EWG) was 3.61 log2 enrichment (interaction score) and the binding signal (PUM1 PUF domain R4-SPC) was 3.42 log2 enrichment (interaction score). The binding signal (PUM1 PUF domain R4-SPS) was 3.74 log2 enrichment (interaction score) and the binding signal (PUM1 PUF domain R5-KYY) was 1.63 log2 enrichment (interaction score).
For “GGCUAGAACUAGUGGAUCCCCCGGCGCCCGGCGGCUCGAGCCCGGGUAAGUGUACAUAGUCUGCAUGCCGCCGGGCGCCAUGCCUGCAGGUCGACUCUAGAAAACAUG”, the binding signal (PUM1 PUF domain R4-SPS) was 1.66 log2 enrichment (interaction score).
With “GGCUAGAACUAGUGGAUCCCCCGGCGCCCGGCGGCUCGAGCCCGGGUAAGUGUAAAGAGUCUGCAUGCCGCCGGGCGCCAUGCCUGCAGGUCGACUCUAGAAAACAUG” the binding signal (PUM1 PUF domain R2-RKG) was 4.62 log2 enrichment (interaction score) and the binding signal (PUM1 PUF domain R2-AWW) was 0.42 log2 enrichment (interaction score).
“GGCUAGAACUAGUGGAUCCCCCGGCGCCCGGCGGCUCGAGCCCGGGUAAGUGUAUAUAGUCUGCAUGCCGCCGGGCGCCAUGCCUGCAGGUCGACUCUAGAAAACAUG” was tested, and the binding signal (PUM1 PUF domain R4-SPC) was 2.92 log2 enrichment (interaction score) and the binding signal (PUM1 PUF domain R4-SPS) was 2.82 log2 enrichment (interaction score).
